Values joined by “and” are separate entries in the source; they are usually repeats but may differ in a detail not shown here. Equal values may be shown once. Active and inactive are the calls of the source. The calls were made as follows: active = hit-call score of the fitted dose curve at least 0.9, where 1 is the maximum; inactive = score below 0.9.
read-out: Matrix Metallopeptidase 9 (MMP9), MMP9 (gene 4318); assay: BSK_BE3C_MMP9: BioMAP Diversity Plus: BE3C Assay for Matrix Metallopeptidase 9 (MMP9) Biomarker Activity (AID 2284283); conditions: primary human bronchial epithelial cells
Procedure, shortened: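 Human primary bronchial epithelial cells in the BE3C system were dosed with compound for 24 h. MMP-9 was measured by ELISA, and the positive-direction response was fitted relative to DMSO as baseline. Parallel SRB staining gauged cytotoxicity.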

AC50, active:
Oc1c(Cl)cc(Cl)cc1Sc1cc(Cl)cc(Cl)c1O 2.09 µM and 1.25 µM
O=C(CC(=O)C(F)(F)C(F)(F)C(F)(F)F)c1cccs1 18.5 µM
OCC(F)(F)C(F)(F)C(F)(F)C(F)(F)C(F)(F)C(F)(F)C(F)(F)C(F)(F)C(F)(F)C(F)(F)C(F)(F)F 229 nM and 222 nM
CCCCCCCCCCCC 9.27 µM and 9.14 µM
O=S(=O)(O)C(F)(F)C(F)(F)C(F)(F)C(F)(F)C(F)(F)C(F)(F)C(F)(F)C(F)(F)C(F)(F)C(F)(F)F 9.67 µM and 13.3 µM
O=C(O)C(F)(F)OC(F)(F)C(F)(F)OC(F)(F)C(F)(F)OC(F)(F)C(F)(F)C(F)(F)C(F)(F)F 5.94 µM and 4.69 µM

outcome, inactive:
C=CC(=O)OCCC(F)(F)C(F)(F)C(F)(F)C(F)(F)C(F)(F)C(F)(F)C(F)(F)C(F)(F)F
O=C(O)CCC(F)(F)C(F)(F)C(F)(F)C(F)(F)C(F)(F)C(F)(F)F
O=C(O)CCC(F)(F)C(F)(F)C(F)(F)C(F)(F)C(F)(F)F
O=P(O)(O)CCC(F)(F)C(F)(F)C(F)(F)C(F)(F)C(F)(F)C(F)(F)F
CN(CCO)S(=O)(=O)C(F)(F)C(F)(F)C(F)(F)C(F)(F)C(F)(F)C(F)(F)C(F)(F)C(F)(F)F
Oc1ccc(Cc2ccccc2O)cc1
CN(Cc1cnc2nc(N)nc(N)c2n1)c1ccc(C(=O)N[C@@H](CCC(=O)O)C(=O)O)cc1
O=C1NS(=O)(=O)c2ccccc21
O=P(O)(O)CCC(F)(F)C(F)(F)C(F)(F)C(F)(F)C(F)(F)C(F)(F)C(F)(F)C(F)(F)F
